Measurements: PubChem BioAssay AID920 (The Scripps Research Institute Molecular Screening Center, 2007)
Screen size: about 200,000 compounds; about 700 (0.35%) were called active. For the sample, actives were picked, then their nearest neighbours and some compounds at random. A number with no mark means an inactive call.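 Rule for the calls: active = inhibition above a set limit, the mean inhibition across all tested compounds plus 3 SD (cut at about 34% in these data); inactive = the rest.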

Assay: STAT1 signaling inhibitors, primary screen, cell-based, HTS, luciferase reporter (AID 920);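 note: 0% = IFN-gamma with DMSO and 100% = IFN-gamma with 300 µM nifuroxazide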
Conditions: NIH 3T3 STAT1-luciferase reporter, IFN-gamma, luminescence; at 5.5 µM; stronger effect = higher value

SMILES | inhibition
CN1CCN(c2cc(N3CCNCC3)ccc2[N+](=O)[O-])CC1 | 12.4%
CN(C)/C=C(\C=[N+](C)C)c1[nH]ncc1[N+](=O)[O-] | -9.13%
Cc1nc2ccc(N3CCN(C)CC3)cc2nc1C | -26.2%
COc1ccc(CCn2c(O)c(C=NCCCn3ccnc3)c(=O)[nH]c2=O)cc1OC | -4.43%
COc1cccc(-c2nc3ccc(N4CCN(C)CC4)cc3[nH]2)c1 | 63.1% (active)
